Laboratory results reported in PubChem BioAssay.

Experiments:
[1] = test system: Botulinum neurotoxin type F light chain protease (Clostridium botulinum); assay: Clostridium botulinum type F light chain protease inhibitors, microsphere substrate cleavage, validation (AID 588459); details: multiplex microsphere protease substrate cleavage assay, flow cytometry; at 10 µM; active compounds read high
[2] = target: Botulinum neurotoxin type A (Clostridium botulinum) (UniProt P0DPI0); assay: BoNT/A light chain protease inhibitors, biochemical, multiplex microsphere flow cytometry, validation set (AID 588460); details: at 10 µM, active compounds read high
[3] = target: Lethal factor (Bacillus anthracis) (UniProt P15917); assay: Bacillus anthracis lethal factor inhibition, microsphere flow cytometry protease assay, validation at 10 µM (AID 588461); details: multiplex microsphere protease cleavage assay, active compounds read high

Measured: inhibition

Sequence of Botulinum neurotoxin type A (Clostridium botulinum) (P0DPI0 whole entry, looked up): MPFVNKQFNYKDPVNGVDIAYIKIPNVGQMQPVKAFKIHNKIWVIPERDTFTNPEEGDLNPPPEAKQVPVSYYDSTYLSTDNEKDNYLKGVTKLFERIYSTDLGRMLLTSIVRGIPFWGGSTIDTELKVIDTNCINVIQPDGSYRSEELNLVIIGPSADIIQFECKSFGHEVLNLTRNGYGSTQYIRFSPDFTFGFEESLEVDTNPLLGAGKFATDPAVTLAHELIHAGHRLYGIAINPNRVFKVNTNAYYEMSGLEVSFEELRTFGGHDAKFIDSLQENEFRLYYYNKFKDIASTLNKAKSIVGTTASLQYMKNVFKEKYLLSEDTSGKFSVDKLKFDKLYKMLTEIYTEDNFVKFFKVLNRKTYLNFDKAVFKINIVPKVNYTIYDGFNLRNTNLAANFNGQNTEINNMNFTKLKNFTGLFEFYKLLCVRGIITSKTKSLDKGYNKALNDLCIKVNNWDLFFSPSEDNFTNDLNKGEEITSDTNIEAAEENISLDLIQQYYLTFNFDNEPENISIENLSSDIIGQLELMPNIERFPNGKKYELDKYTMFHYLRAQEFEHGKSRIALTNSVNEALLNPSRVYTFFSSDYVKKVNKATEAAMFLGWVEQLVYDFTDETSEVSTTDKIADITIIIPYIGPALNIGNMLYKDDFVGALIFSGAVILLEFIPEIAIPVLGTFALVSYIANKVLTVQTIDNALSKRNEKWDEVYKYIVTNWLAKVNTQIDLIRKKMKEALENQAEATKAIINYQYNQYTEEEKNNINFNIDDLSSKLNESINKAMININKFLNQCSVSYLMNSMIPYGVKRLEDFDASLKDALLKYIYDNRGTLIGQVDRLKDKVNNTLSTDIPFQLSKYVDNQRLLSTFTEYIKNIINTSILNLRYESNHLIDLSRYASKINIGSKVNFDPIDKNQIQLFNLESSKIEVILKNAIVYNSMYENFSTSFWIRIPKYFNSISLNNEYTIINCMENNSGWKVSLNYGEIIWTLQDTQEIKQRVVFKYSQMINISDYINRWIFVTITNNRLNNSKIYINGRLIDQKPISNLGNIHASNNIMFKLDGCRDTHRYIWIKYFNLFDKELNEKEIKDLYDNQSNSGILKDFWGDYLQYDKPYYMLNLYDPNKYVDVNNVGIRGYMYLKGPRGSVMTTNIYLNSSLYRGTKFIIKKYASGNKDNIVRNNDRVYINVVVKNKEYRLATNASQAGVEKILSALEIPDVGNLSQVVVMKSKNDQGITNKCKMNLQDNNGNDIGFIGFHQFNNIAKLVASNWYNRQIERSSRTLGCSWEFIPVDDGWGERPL
Sequence of Lethal factor (Bacillus anthracis) (P15917 whole entry, looked up): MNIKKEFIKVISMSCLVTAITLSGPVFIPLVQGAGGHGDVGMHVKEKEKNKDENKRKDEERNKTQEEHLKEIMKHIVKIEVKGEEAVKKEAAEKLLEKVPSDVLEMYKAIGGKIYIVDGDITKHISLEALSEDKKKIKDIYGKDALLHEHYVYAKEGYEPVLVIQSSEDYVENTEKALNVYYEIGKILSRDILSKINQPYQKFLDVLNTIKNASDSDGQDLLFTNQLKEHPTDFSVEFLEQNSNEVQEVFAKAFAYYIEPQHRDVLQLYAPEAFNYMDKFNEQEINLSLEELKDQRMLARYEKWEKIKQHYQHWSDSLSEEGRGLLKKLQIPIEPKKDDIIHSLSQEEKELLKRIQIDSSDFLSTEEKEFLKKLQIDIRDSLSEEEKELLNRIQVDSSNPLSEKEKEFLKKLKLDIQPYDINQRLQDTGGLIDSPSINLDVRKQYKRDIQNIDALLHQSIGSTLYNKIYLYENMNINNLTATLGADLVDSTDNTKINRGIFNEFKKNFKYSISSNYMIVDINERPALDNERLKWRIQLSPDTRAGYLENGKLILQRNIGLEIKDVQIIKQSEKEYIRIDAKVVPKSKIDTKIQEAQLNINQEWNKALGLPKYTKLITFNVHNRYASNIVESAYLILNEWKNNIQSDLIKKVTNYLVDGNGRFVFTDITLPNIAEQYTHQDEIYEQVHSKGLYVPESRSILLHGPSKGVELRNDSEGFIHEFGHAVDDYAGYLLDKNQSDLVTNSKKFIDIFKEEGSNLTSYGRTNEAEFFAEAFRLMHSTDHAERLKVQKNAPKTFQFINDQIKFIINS

O=C(O)c1cc2cc(F)ccc2[nH]1
inactive: [1] 5% | [2] 2.4% | [3] 4%

CC(=O)[C@H]1CC[C@H]2[C@@H]3CCC4=CC(=O)CC[C@]4(C)[C@H]3[C@H](O)C[C@]12C
inactive: [1] -0.3% | [2] -1.3% | [3] -5.3%

Cc1ccc(S(=O)(=O)NC(=O)Nc2cc(C)ccc2F)cc1
inactive: [1] 3% | [2] -0.1% | [3] -4.1%

NCCOc1ccccc1OCCN
inactive: [1] 1.6% | [2] -0.4% | [3] -4.4%

O=c1nc2n(c3c1oc1ccccc13)Cc1ccccc1-2
inactive: [1] 2.1% | [2] 0% | [3] -4.3%

NC(=O)c1ccccc1O
inactive: [1] -3.5% | [2] -1.1% | [3] 2.5%

Cc1cn([C@H]2C[C@H](N=[N+]=[N-])[C@@H](CO)O2)c(=O)[nH]c1=O
inactive: [1] 2.4% | [2] 0.2% | [3] -2.8%

COc1ccc(C(=O)Nc2nc3ccccc3c(=O)[nH]2)cc1
inactive: [1] -3.3% | [2] -2.3% | [3] -0.8%

CCN(Cc1ccncc1)Cc1nc(Cc2ccccc2Cl)no1
inactive: [1] -4.4% | [2] -0.8% | [3] -2.6%

CC(=O)OC1c2c(ccc3ccc(=O)oc23)OC(C)(C)C1OC(=O)CC(C)C (stereo not drawn)
inactive: [1] -0.2% | [2] -1.5% | [3] -3.2%

O=C(/C=C/c1ccc2c(c1)OCCCO2)c1ccc2ccccc2c1O
inactive: [1] 1.8% | [2] 1.1% | [3] -5.5%

O=Cc1ccc(O)c(O)c1
inactive: [1] -2% | [2] -1.1% | [3] -1%

O=C(O)CC(O)C(=O)O (stereo not drawn)
inactive: [1] -3.1% | [2] -0.9% | [3] 3.8%

c1coc(-c2nnc3n2C2(CCCC2)Cc2ccccc2-3)c1
inactive: [1] 2.5% | [2] -1.4% | [3] -5.9%

CC(C)NC(=O)c1ccc(C(C)C)cc1
inactive: [1] -2.3% | [2] -1.2% | [3] -2.8%

Cc1cc(O)c(C(C)C)cc1C1(c2cc(C(C)C)c(O)cc2C)OC(=O)c2ccccc21
inactive: [1] -0.9% | [2] -0.3% | [3] -8.1%

CC(C)Cc1nc(NCCN2CCOCC2)c(C#N)c2c1COC(C)(C)C2
inactive: [1] -1.6% | [2] -0.8% | [3] -3%

Cc1ccsc1/C=N\NC(=O)c1ccc2c(c1)OCO2
inactive: [1] 2.9% | [2] 0.4% | [3] -1.3%

Cc1c(NC(=O)c2cccs2)cccc1[N+](=O)[O-]
inactive: [1] 4.2% | [2] 1.3% | [3] 5.7%

CCc1cc2c(=O)c(-c3ccc4c(c3)OCCO4)coc2c(CN2CCCCC2C)c1O (stereo not drawn)
inactive: [1] 2.5% | [2] 0.3% | [3] -1%

COc1ccc2cc(CCC(C)=O)ccc2c1
inactive: [1] -2.3% | [2] 0.4% | [3] 6.3%

Cc1nc(N)nc2c1CCCC2
inactive: [1] 2.4% | [2] 1.2% | [3] 4.9%

COc1ccc(C2=CC(=O)C=CC2=O)cc1
inactive: [1] -4.7% | [2] -1.3% | [3] -4.1%

Cc1ncc([N+](=O)[O-])n1CCO
inactive: [1] 3% | [2] -0.4% | [3] -4.2%

CC(=O)N=c1sc(S(N)(=O)=O)nn1C
inactive: [1] 4.1% | [2] 0.8% | [3] 4.2%

CCCC(=O)Nc1ncnc2c1ncn2[C@@H]1O[C@@H]2COP(=O)(O)O[C@H]2[C@H]1OC(=O)CCC
inactive: [1] -0.5% | [2] -1% | [3] -2.7%

COc1ccc(C(=O)[C@H]2[C@H]3C(=O)N(c4ccccc4)C(=O)[C@H]3C3C=CC=NN32)cc1 (stereo partly drawn)
inactive: [1] 1.9% | [2] 4.7% | [3] -5.1%

CCO/C([O-])=N/c1c[n+](N2CCOCC2)no1
inactive: [1] 0.3% | [2] 0.5% | [3] -5.4%

COc1ccc2[nH]c(=O)c3c(c2c1)OC(C)(C)C=C3
inactive: [1] 1.1% | [2] 0.3% | [3] -4.6%

COc1ccc2c(C=O)cn(C)c2c1
inactive: [1] 1.9% | [2] -0.9% | [3] 2.1%

COC(=O)c1cc(Br)c(=O)n(CCc2ccc(O)cc2)c1
inactive: [1] 2.6% | [2] 1.3% | [3] -5.3%
